The results in this text go back to PubChem BioAssay (NCI).

Compounds without any hit were thinned out: in the full panel of roughly 83,000, 20% have a hit.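 48-hour exposure, single concentration, 96-well plates; percent growth endpoint where 0 means no net growth. Active: below 10.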 Unmarked numbers belong to inactive results. Calls of active or inactive are those of the source.

Among the test systems are NCI-H23 lung; NCI-H226 lung; NCI-H322M lung; HOP-62 NSCLC; NCI-H460 lung; HOP-92 NSCLC; NCI-H522 lung; A549/ATCC NSCLC; 786-0 renal; COLO 205 colon.
Holding throughout (experiment): NCI-60 one-dose screen, 48 h (100 = growth as untreated, 0 = no growth, -100 = all killed)
Common to all, as to conditions: 10 µM

Consider `CC(C)C[C@H](NC(=O)Cn1ccc2ccccc2c1=O)B(O)O`, for which the growth in the assay on NCI-H23 lung is 74.5%; with NCI-H226 lung, 11.5%; in the assay on NCI-H322M lung, 102%; with HOP-62 NSCLC, 98.4%; in the assay with NCI-H460 lung, 106%; in the assay on HOP-92 NSCLC, 99%. For the same compound, the growth was 28.6% in the assay with NCI-H522 lung, 84.9% in the assay with A549/ATCC NSCLC and 70.3% with 786-0 renal.
As for `COc1ccc(C(=O)c2sc3nc(-c4cccs4)ccc3c2N)cc1OC`, the growth with NCI-H23 lung is 74.3%; in the assay on NCI-H226 lung, 73%; in the assay on NCI-H322M lung, 85%; in the assay on HOP-62 NSCLC, 70.6%; with NCI-H460 lung, 36.1%; with HOP-92 NSCLC, -0.708% (active). Also, the growth is 24% in the assay with NCI-H522 lung, 35.8% with A549/ATCC NSCLC and 70.7% in the assay on 786-0 renal.
As to `NS(=O)(=O)c1ccc(N2N=C(c3ccc(-c4ccccc4)cc3)CC2c2ccc(Cl)cc2)cc1` (stereo not drawn), the growth in the assay on NCI-H23 lung was 85.9%; in the assay on NCI-H226 lung it was 81%; with NCI-H322M lung, 87.6%; in the assay with HOP-62 NSCLC it was 90.8%; with NCI-H460 lung it was 70.1%; in the assay on HOP-92 NSCLC, 78.4%. Further, the growth in the assay on NCI-H522 lung was 75.1%; in the assay with A549/ATCC NSCLC, 64.1%; in the assay on 786-0 renal, 95.9%.
With `CC(C)=C1CCC(C)C/C1=N\N=C(N)N` (stereo not drawn), the growth in the assay on NCI-H23 lung was 105%; with NCI-H226 lung, 97.9%; in the assay with NCI-H322M lung it was 97.1%; with HOP-62 NSCLC, 101%; in the assay with NCI-H460 lung it was 102%; in the assay with HOP-92 NSCLC, 85.8%. The growth in the assay on NCI-H522 lung is 90.8%; in the assay on A549/ATCC NSCLC, 91.8%; in the assay with 786-0 renal, 93.3%.
Turning to `CC(=O)N(O)c1ccc(/C=C/c2ccccc2)cc1`, the growth is 31% in the assay on NCI-H23 lung; -20.6% (active) with NCI-H226 lung; 29.4% in the assay on NCI-H322M lung; 42.7% in the assay with HOP-62 NSCLC; 8.15% (active) in the assay with NCI-H460 lung; -5.13% (active) in the assay on HOP-92 NSCLC. Further, the growth is 68.3% in the assay with NCI-H522 lung, 25.6% in the assay with A549/ATCC NSCLC and 19.9% in the assay on 786-0 renal.
As for `COc1ccc(-c2nnc(COc3ccc(NC(=O)Nc4cccc(C(F)(F)F)c4)cc3F)o2)cc1`, the growth in the assay with NCI-H23 lung is 56.6%; with NCI-H226 lung it was 87.9%; in the assay on NCI-H322M lung it was 43.4%; in the assay on HOP-62 NSCLC, 67.4%; in the assay on NCI-H460 lung, 39.3%; with HOP-92 NSCLC, 25.5%. Also, the growth in the assay with NCI-H522 lung is -21.2% (active); in the assay on A549/ATCC NSCLC, 57.8%; in the assay on 786-0 renal, 78.9%; in the assay on COLO 205 colon, 88.1%.
Consider `CNC(=O)c1cc(Oc2ccc(NC(=O)Nc3ccc(Cl)c(OC(C)C)c3)c(F)c2)ccn1`, for which the growth was 28.1% in the assay on NCI-H23 lung; 52.5% in the assay on NCI-H226 lung; 81.1% in the assay on NCI-H322M lung; 69.3% in the assay on HOP-62 NSCLC; 61.1% in the assay on NCI-H460 lung; 60.1% in the assay on HOP-92 NSCLC. Further, the values for the growth in the assay with NCI-H522 lung, in the assay with A549/ATCC NSCLC and with 786-0 renal were 25.3%, 44.5% and 107%, respectively.
In the case of `COc1cc(-c2nc3cc(Cl)c(Cl)cc3[nH]2)ccc1OCC(=O)NN`, the growth with NCI-H23 lung was 92.8%; in the assay on NCI-H226 lung it was 90.5%; with NCI-H322M lung, 79.1%; in the assay with HOP-62 NSCLC, 72%; in the assay on NCI-H460 lung it was 84.8%; in the assay with HOP-92 NSCLC it was 94%. In addition, the growth with NCI-H522 lung was 67.5%; with A549/ATCC NSCLC, 71%; with 786-0 renal it was 96.1%.
Turning to `Nc1ccc2c(c1)Cc1cc(N)c(Cl)cc1-2`, the growth was 103% in the assay on NCI-H23 lung; 107% with NCI-H226 lung; 88.1% in the assay on NCI-H322M lung; 109% in the assay on HOP-62 NSCLC; 105% in the assay on NCI-H460 lung; 76.4% in the assay on HOP-92 NSCLC. Also, the growth in the assay on NCI-H522 lung was 92.2%; in the assay on A549/ATCC NSCLC, 88.2%; in the assay on 786-0 renal, 97.7%.
Regarding `COc1ccc(-c2[nH]ncc2-c2cc(OC)c(OC)c(OC)c2)cc1`, the growth is 24.9% with NCI-H23 lung; 58.7% with NCI-H226 lung; 21.8% in the assay on NCI-H322M lung; 35.6% in the assay on HOP-62 NSCLC; 4.05% (active) in the assay with NCI-H460 lung; -10.4% (active) with HOP-92 NSCLC. Moreover, the growth in the assay with NCI-H522 lung is -36.8% (active); with A549/ATCC NSCLC, 18%; in the assay on 786-0 renal it was 3.72% (active); in the assay with COLO 205 colon it was -72.4% (active).
`COc1cc(CSc2nc3ccc(C)cc3c(=O)n2-c2ccccc2)cc(OC)c1OC`: the growth in the assay with NCI-H23 lung was 22%; with NCI-H226 lung, 48.3%; with NCI-H322M lung, 47.4%; in the assay with HOP-62 NSCLC, 37.8%; with NCI-H460 lung it was 20.2%; in the assay with HOP-92 NSCLC it was 67.9%. Further, the results for the growth in the assay on NCI-H522 lung, with A549/ATCC NSCLC and in the assay on 786-0 renal were 8.32% (active), 39.3% and 37.6%, respectively.
Regarding `CCOC(=O)C1=C(Nc2ccc(OC)cc2)C(N)=NC1=N`, the growth was 52.6% with NCI-H23 lung; 42.9% in the assay on NCI-H226 lung; 50.2% with NCI-H322M lung; 52.4% in the assay on HOP-62 NSCLC; 22.2% in the assay with NCI-H460 lung; 48.4% in the assay on HOP-92 NSCLC. The growth with NCI-H522 lung was 42%; with A549/ATCC NSCLC it was 31.8%; with 786-0 renal, 59.3%.
As to `COc1cc(/C=C/C(=O)c2cc(-c3ccc(F)cc3)ccc2O)cc(OC)c1OC`, the growth was 56.3% with NCI-H23 lung; 83.5% in the assay with NCI-H226 lung; 93.6% in the assay on NCI-H322M lung; 115% with HOP-62 NSCLC; 80.6% in the assay on NCI-H460 lung; 57.8% with HOP-92 NSCLC. Also, the growth in the assay on NCI-H522 lung was 58.7%; with A549/ATCC NSCLC, 83.5%; in the assay with 786-0 renal, 94.1%.
Regarding `COC(=O)[C@]12CC[C@@H](C)[C@H](C)[C@@H]1C1=CC[C@@H]3[C@@]4(C)CC(=O)[C@H](O)[C@@]5(C)COC(=C45)C[C@@]3(C)[C@]1(C)CC2`, the growth was -66.5% (active) in the assay on NCI-H23 lung; -74.7% (active) in the assay on NCI-H226 lung; -73.4% (active) in the assay on NCI-H322M lung; -74.7% (active) in the assay on HOP-62 NSCLC; -51.8% (active) in the assay with NCI-H460 lung; -83.2% (active) in the assay on HOP-92 NSCLC. Besides, the values for the growth in the assay on NCI-H522 lung, in the assay with A549/ATCC NSCLC and in the assay on 786-0 renal were -76.3% (active), -60.4% (active) and -76.5% (active), respectively.
